Laboratory results reported in PubChem BioAssay AID1508615 (Milbrandt Lab, Department of Genetics, Washington …, 2020).
The whole screen tested about 1,600 compounds, of which about 20 (1%) were called active.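 The calls were made as follows: active = ratio of uncleaved NAD to its breakdown product ADP-ribose above 4, meaning the enzyme was inhibited; inactive = the rest.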 The entries come from a sample that favours actives as a whole.

Molecular target: NAD(+) hydrolase SARM1 (Homo sapiens) (UniProt Q6SZW1)
Sequence (Q6SZW1 whole entry, looked up): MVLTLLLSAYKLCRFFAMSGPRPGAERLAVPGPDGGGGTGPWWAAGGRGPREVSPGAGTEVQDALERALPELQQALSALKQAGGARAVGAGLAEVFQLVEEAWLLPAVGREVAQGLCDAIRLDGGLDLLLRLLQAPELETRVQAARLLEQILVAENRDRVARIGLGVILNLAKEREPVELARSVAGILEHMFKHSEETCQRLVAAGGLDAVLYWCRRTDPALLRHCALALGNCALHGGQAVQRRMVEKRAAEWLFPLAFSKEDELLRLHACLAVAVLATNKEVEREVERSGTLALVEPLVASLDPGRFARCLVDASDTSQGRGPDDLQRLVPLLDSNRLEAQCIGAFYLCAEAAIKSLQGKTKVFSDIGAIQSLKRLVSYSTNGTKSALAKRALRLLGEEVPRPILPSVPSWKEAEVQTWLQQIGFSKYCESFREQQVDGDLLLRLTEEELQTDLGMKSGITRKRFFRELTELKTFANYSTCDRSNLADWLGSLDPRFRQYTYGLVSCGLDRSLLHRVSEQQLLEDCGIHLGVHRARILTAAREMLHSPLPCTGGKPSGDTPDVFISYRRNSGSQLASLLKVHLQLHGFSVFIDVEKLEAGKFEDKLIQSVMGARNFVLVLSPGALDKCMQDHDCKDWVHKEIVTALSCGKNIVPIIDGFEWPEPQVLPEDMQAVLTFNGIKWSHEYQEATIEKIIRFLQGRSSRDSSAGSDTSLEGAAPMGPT
Experiment: SARM1 TIR NADase inhibitors by HPLC, primary screen, cell lysate, HPLC readout (AID 1508615);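 also: substrate NAD at 5 µM with 60 min at 37 °C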
Conditions: HEK293T SAM-TIR lysate, at 5 µM, stronger effect = higher value

Structure (SMILES) | NAD/ADPR ratio
CCCCSc1nc(C(=O)O)cc(=O)[nH]1 | 3 (inactive)
Cc1cccc(Nc2sc(C(=O)c3cc4cc(Cl)ccc4o3)c(N)c2C#N)c1 | 3 (inactive)
CC(=O)[C@@]1(O)C(C)CC2C3C=C(C)C4=Cc5c(cnn5-c5ccccc5)C[C@]4(C)C3C(O)C[C@@]21C (some centres undefined) | 3 (inactive)
COC1CC(C)C(OC)c2cc(O)cc(c2O)NC(=O)/C(C)=C/C=C\C(C)C(OC(N)=O)/C(C)=C\C(C)C1OC (centres undefined) | 3 (inactive)
O=C(c1ccccc1)c1ccc(Sc2ccc([N+](=O)[O-])cc2)cc1 | 3 (inactive)
COC(=O)C1=CC(=O)N2CCN=C2S1 | 3 (inactive)
CN(C)c1nc(=NCc2ccco2)ss1 | 9.7 (active)
COC(=O)c1cncc(C)c1 | 3 (inactive)
COc1cc(-c2ccc(NC(=O)NC3CC3)c(OC)c2)ccc1NC(=O)NC1CC1 | 3 (inactive)
CC1(C)CC2(C)OC2C2(C1)N=NC(=Nc1ccccc1)O2 (centres undefined) | 3 (inactive)
O=C(Nc1ccc(Cl)cc1)c1cc2c(cc1O)[nH]c1ccccc12 | 3 (inactive)
CCOc1ccc(NC(=O)C2CCCN(C)C2)cc1 (centres undefined) | 11.2 (active)
Cc1nc2ccc(Cl)cn2c1[N+](=O)[O-] | 3 (inactive)
O=C(O)CCC(=O)OCCN(Cc1ccc(Oc2ccc([N+](=O)[O-])cc2)cc1)C(=O)C(Cl)Cl | 3 (inactive)
Nc1ncnc2c1ncn2C1C=C(CO)C(O)C1O (centres undefined) | 3 (inactive)
CC1=C(c2ccccc2)C=NNCC1=O | 3 (inactive)
Nc1nc(Cl)cc(Nc2ccccc2Cl)n1 | 3 (inactive)
Cc1cc(NC(=O)c2ccccc2)nc(C)n1 | 3 (inactive)
CCCCN1CCNC1=S | 3 (inactive)
O=C(c1cccnc1)C1Cc2ccccc2C1=O (centres undefined) | 3 (inactive)
Cc1ccc(S(=O)c2ccc([N+](=O)[O-])c3nonc23)cc1 (centres undefined) | 13.2 (active)
CNc1ncn(-c2c(C)cccc2C)c(=O)n1 | 3 (inactive)
O=c1[nH]c(C(F)(F)C(F)(F)C(F)(F)F)no1 | 3 (inactive)

Structure (SMILES) | NAD/ADPR ratio
CCOc1nc(OCC)c2cnn(C)c2n1 | 3 (inactive)
O=C(/C=C/c1cccnc1)c1ccccc1O | 3 (inactive)
Clc1nc2nc3n(c2nc1Cl)CCC3 | 3 (inactive)
NC(=O)N/N=C1\CC2CC1C1C=CCC21 (centres undefined) | 3 (inactive)
COc1ccc(C2=NC(=O)NC2c2ccc(OC)cc2)cc1 (centres undefined) | 3 (inactive)
N#CN=C(N)c1ccccc1 | 3 (inactive)
c1cncc(-c2nc3ccccc3s2)c1 | 3 (inactive)
Cc1nc(N)[nH]c(=O)c1CCCNc1ccc(CCC2(CCl)OCCO2)cc1 | 3 (inactive)
O=C1NC(=O)N2CCSC2(Cc2ccccc2)N1 (centres undefined) | 3 (inactive)
Nc1ccc(C(=O)Nc2ccc(Nc3ccncc3)cc2)cc1 | 3 (inactive)
Cc1ccc([N+](=O)[O-])cc1NC(=O)Nc1cccc(F)c1 | 3 (inactive)
O=[N+]([O-])c1ccc(/C=C/c2ccncc2)cc1 | 3 (inactive)
O=c1oc(-c2ccccc2)c(-c2ccccc2)c2ccccc12 | 3 (inactive)
C#CCSc1nnnn1-c1ccc(Br)c(C)c1 | 3 (inactive)
NNC(=O)CNC(=O)Nc1n[nH]c(=S)s1 | 3 (inactive)
CN1CN(C)C(c2ccncc2)=C1c1ccncc1 | 3 (inactive)
OC(C#Cc1ccccc1)(c1ccccc1)c1ccccc1 | 3 (inactive)
CC1(C)CCCC2(C)C(OCCO)=CC(=O)C=C12 (centres undefined) | 3 (inactive)
C#CCOCC1CN(c2ccccc2)C(=O)O1 (centres undefined) | 3 (inactive)
CN(C)c1nc(=Nc2cccc(Cl)c2)ss1 | 11.3 (active)
Cc1cc2cc3c(=O)[nH]c(=O)cc-3n(CC(O)C(O)C(O)CO)c2cc1C (centres undefined) | 3.3 (inactive)
CN(C)CC1C2CCC(C2)C1O (centres undefined) | 3 (inactive)
Cc1cccc2c1c1ccc3c(c1n2C)C(=O)C=CC3=O | 8.3 (active)

Structure (SMILES) | NAD/ADPR ratio
O=c1cc[nH]c2c(Cl)cccc12 | 3 (inactive)
Cc1ccc(/C=C2\CCOC2=O)cc1 | 3 (inactive)
C(=C\c1ccccn1)/c1ccccn1 | 3 (inactive)
CSc1cccc(NC(=O)Nc2nc3c(C)cccc3s2)c1 | 3 (inactive)
Oc1cc(CNC2CCCCC2)c(O)cc1CNC1CCCCC1 | 10.8 (active)
CN(C)C(=S)/N=c1\ssc(=S)n1Cc1ccco1 | 3 (inactive)
O=C1CCC(NC(=O)c2ccccc2)C(=O)N1 (centres undefined) | 3 (inactive)
N#Cc1cnn(-c2cccc(Cl)c2)c1-n1cccc1 | 3 (inactive)
CC1(C)CC[C@]2(C(=O)n3ccnc3)CC[C@]3(C)[C@H](C(=O)C=C4[C@@]5(C)C=C(C#N)C(=O)C(C)(C)[C@@H]5CC[C@]43C)[C@@H]2C1 | 6.5 (active)
CCOc1ccc(NC(=O)N(O)C2(C#N)CCCCC2)cc1 | 3 (inactive)
S=c1c2[nH]cnc2ncn1CCSc1ncnc2nc[nH]c12 | 3 (inactive)
O=C(NC1CCCCC1)c1cc2ccccc2cc1O | 3 (inactive)
O=C1NC(=O)C2(CCc3ccccc32)N1 (centres undefined) | 3 (inactive)
Oc1ccccc1-c1nc2c3ccccc3c3ccccc3c2[nH]1 | 3 (inactive)
CCOC(=O)Cc1cc(=O)[nH]n(-c2ccccc2)c1=O | 3 (inactive)
Oc1ccc(Cc2ccccc2Cl)c(O)c1 | 3 (inactive)
O=C(O)C(Cc1cn[nH]n1)=NO | 3 (inactive)
CCCCOc1nc2c(c(=O)n(C)c(=O)n2C)n1C | 3 (inactive)
Cc1ccc(-c2cssc2=S)cc1 | 3 (inactive)
O=C(O)CCNC1CCCCC1 | 3 (inactive)
CC(O)c1nc2c(c(=O)n(C)c(=O)n2C)n1C (centres undefined) | 3 (inactive)
CN(C)C(=O)c1cccc(COc2ccc(N3C(N)=NC(N)=NC3(C)C)cc2Cl)c1 | 3 (inactive)
Cc1cccc(NC(=S)Nc2cccc(C)n2)n1 | 3 (inactive)
